This note sets out measurements from PubChem BioAssay (NCATS).

Experiment [1] concerns the target Guanine nucleotide-binding protein G(i) subunit alpha-1 (Homo sapiens) (UniProt P63096). In words: qHTS Assay for Inhibitors of RGS12 GoLoco Motif Activity (Green Fluorophore) (AID 879).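 Also: 0% = labeled peptide with Gαi1 and full inhibition = labeled peptide alone without protein; negative values mean loss of peptide binding seen as reduced polarization.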 The procedure, abridged:
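A drop in FITC polarization marked displacement of the FITC-tagged RGS12 GoLoco peptide (10 nM) from Gαi1 (50 nM). Compounds were incubated 10 min at room temperature in Tris pH 7.5 buffer containing 150 mM NaCl, 0.1 mM GDP and 0.05% NP40; unlabeled peptide titration served as control.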
In general terms: In qHTS, concentration-response curves come from the screen itself.

Experiment [2] addresses Alpha-galactosidase A (Homo sapiens) (UniProt P06280). Put plainly: Counterscreen for Glucocerebrosidase Inhibitors: qHTS Assay for Human alpha-Galactosidase at pH 4.5 (AID 992). Also: 0% is about no effect. The procedure, abridged: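 Fluorogenic 1536-well qHTS at pH 4.5 (citrate, Tween-20): 2 nM enzyme, 80 uM 4-MU-alpha-galactoside, 20 min room temperature, NaOH/glycine stop. Titration 0.7 nM to 77 uM, data normalized to no-enzyme and full-activity controls, Hill-fitted AC50.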
For orientation: Counterscreens check selectivity or assay interference.

The nature of experiment [3]: qHTS for differential inhibitors of proliferation of Plasmodium falciparum line 7G8 (AID 1815).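 Also: potency is read from the fitted curve at half-maximal effect; parasite growth measured after three days of incubation.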
A short description of experiment [4]: qHTS for differential inhibitors of proliferation of Plasmodium falciparum line D10 (AID 1877).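 Also: parasites grown with compound for 72 h before DNA staining; plate controls were vehicle wells for no effect and reference inhibitor wells for full effect.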
Experiment [5] can be described thus: qHTS for differential inhibitors of proliferation of Plasmodium falciparum line Dd2 (AID 1882).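 Also: plate controls were DMSO vehicle for no effect and 0.29 µM artemisinin for full effect; nearly all actives have a fitted effect of over 65% in size.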 The note with it: Potency: Plasmodium falciparum Dd2 proliferation inhibition. The procedure, abridged:
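SYBR Green DNA fluorescence (ex 485, em 535 nm) after overnight lysis quantifies parasite growth; compound exposure lasted 72 h at 37 C on infected red cells at 2.5% hematocrit, 0.3% parasitemia (final). Artemisinin 0.29 uM and vehicle wells define normalization.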

A short description of experiment [6]: qHTS for differential inhibitors of proliferation of Plasmodium falciparum line W2 (AID 1883).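 Also: potency is read from the fitted curve at half-maximal effect; parasites grown with compound for 72 h before lysis and staining.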 The note with it: Potency: Plasmodium falciparum W2 proliferation inhibition.
The nature of experiment [7]: qHTS Assay for Modulators of Human Peripheral Myelin Protein 22 (PMP22) Expression/Activity (AID 1967; active = well fitted curve in the direction sought with a large enough effect in the signal ratio; the % refers to the signal ratio;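 also: 0% = untreated cells and 100% end not stated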). The procedure, abridged:
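Readout is the corrected green/red luminescence ratio after 24 h compound exposure, normalised to untreated cells (0%). Engineered MSC80 mouse Schwann cells express green luciferase from the mouse Pmp22 promoter and red luciferase from EF-alpha as internal control.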

Experiment [8] can be described thus: Validation screen for small molecules that induce DNA re-replication in MCF 10A normal breast cells (AID 463097). Also: potency is read from the fitted curve at half-maximal effect; nearly all actives have a fitted effect of over 60% in size. The procedure, abridged: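 Read-out is Hoechst total nuclear intensity by fluorescence scanning imager, flagging increased high-DNA-content nuclei. Compounds were incubated with MCF 10A cells for 48 hr (37 C, 5% CO2) before 40 min staining.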
Experiment [9] has as its target M-phase phosphoprotein 8 (Homo sapiens) (UniProt Q99549). In words: qHTS Validation Assay for Inhibitors for MPP8 Chromodomain Interactions with Methylated Histone Tails (AID 488949). Also: potency is read from the fitted curve at half-maximal effect; nearly all actives have a fitted effect of over 55% in size. The procedure, abridged: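 AlphaScreen proximity signal from streptavidin donor and Ni-chelate acceptor beads (10 ug/mL each) reported binding of MPP8 to trimethyl-K9 H3(1-18) peptide, both at 50 nM. The complex formed 30 min before a 30 min compound exposure at room temperature, in PBS pH 7.4.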

In experiment [10] the target is Thyrotropin receptor (Homo sapiens) (UniProt P16473). Put plainly: qHTS Assay for Antagonists of the Thyroid Stimulating Hormone Receptor (AID 488980). Also: 0% is about no effect. The procedure, abridged:
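Inhibition of cAMP raised by EC80 TSH (4 nM final) was read by HTRF, with lysate cAMP competing against cAMP-d2 for cryptate antibody after 30 min at room temperature. The cells were transfected HEK293 held in phosphodiesterase inhibitor RO 20-1724 at 70 uM.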

Experiment [11] has as its target Thyrotropin-releasing hormone receptor (Homo sapiens) (UniProt P34981). In words: qHTS for Small Molecule Agonists and Allosteric Enhancers of Human TRH Receptor: Validation Screen for Agonists (AID 493127;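 active = calcium activation more than 3 SD above the typical response in the agonist read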;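 also: intracellular calcium rise by fluo-8 fluorescence before TRH EC20 addition; 0% is about no effect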). The conditions noted are these: TRH receptor agonist cell assay; at 2 µM; stronger effect = higher value. The procedure, abridged: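 Compounds are added by online pintool to dye-loaded TRHR cells while fluorescence is recorded every second. A rise in calcium signal during the agonist read marks activation; a later 10 nM TRH addition (EC20) serves the separate enhancer mode.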

Experiment [12] addresses Galactokinase (Homo sapiens) (UniProt P51570). In words: qHTS Validation Assay for Inhibitors of Human Galactokinase (GALK) (AID 493189). Also: 0% is about no effect. The procedure, abridged: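 Inhibition was measured as remaining ATP, detected by luciferase luminescence after a 1 h room-temperature reaction. Final conditions: 5 nM GALK, 100 uM galactose, 35 uM ATP, pH 8.0 HEPES buffer.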
A short description of experiment [13]: Validation screen for small molecules that induce DNA re-replication in SW480 colon adenocarcinoma cells (AID 504364). Also: 0% is about no effect. The procedure, abridged: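 Image-based qHTS: compounds were incubated with SW480 cells for 48 hr, nuclei stained with Hoechst, and per-nucleus fluorescence intensity scanned to flag cells with excess DNA content.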
Experiment [14] can be described thus: qHTS profiling of the MIPE4 collection as inhibitors of Plasmodium falciparum (3D7) proliferation (AID 743344; call rule not given here;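 also: scaled between DMSO vehicle wells and 0.29 µM artemisinin as full inhibition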). The conditions noted are these: P. falciparum 3D7 in erythrocytes, SYBR Green DNA fluorescence, 72 h; at 28.5 µM (top of the series). The procedure, abridged: (§1)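 Parasite DNA was quantified by SYBR Green I fluorescence (ex 485, em 535 nm) after overnight lysis in saponin/Triton buffer at room temperature. Cultures at 0.3% parasitemia and 2.5% hematocrit were first exposed to compound for 72 h at 37 C; signals were normalised to artemisinin (0.29 uM) and vehicle wells.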

Experiment [15] in a line: qHTS profiling of the MIPE4 collection as inhibitors of Plasmodium falciparum (DD2) proliferation (AID 743345; call rule not given here). The conditions noted are these: P. falciparum Dd2 in erythrocytes, SYBR Green DNA, 72 h; at 28.5 µM (top of the series). The procedure, abridged:
as §1

Experiment [16] is described as follows: qHTS profiling of the MIPE4 collection as inhibitors of Plasmodium falciparum (DD2) proliferation (Rep 2) (AID 743346; call rule not given here). The note with it: P. falciparum Dd2 in erythrocytes, SYBR Green DNA, 72 h; at 28.5 µM (top of the series). The procedure, abridged:
as §1

The nature of experiment [17]: qHTS profiling of the MIPE4 collection as inhibitors of Plasmodium falciparum (HB3) proliferation (AID 743347; call rule not given here;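 also: plate controls were DMSO vehicle wells for no effect and artemisinin wells for full effect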). The conditions noted are these: P. falciparum HB3 in erythrocytes, SYBR Green DNA, 72 h; at 28.5 µM (top of the series). The procedure, abridged: as §1
Experiment [18] can be described thus: Cell Viability qHTS for small molecule stabilizers of the endoplasmic reticulum resident proteome (AID 1508629).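 Also: potency is read from the fitted curve at half-maximal effect; compound exposure about 46 h in total before the viability read.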 The conditions noted are these: cell viability counter-screen, 100 nM thapsigargin for final 4 h.
Experiment [19] concerns the target Muscarinic acetylcholine receptor M1 (Rattus norvegicus) (UniProt P08482). In words: qHTS Assay for Antagonists of Acetylcholine Muscarinic M1 Receptor: Kinetic Measurement of Intracellular Calcium Response (AID 943). Also: potency is read from the fitted curve at half-maximal effect; nearly all actives have a fitted effect of over 75% in size. The procedure, abridged: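 Antagonism is measured as inhibition of the carbachol-evoked calcium rise in CHO cells transfected with rat M1. Cells are dye-loaded, exposed to compound for 10 min, then stimulated with 100 nM carbachol (EC80).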

Experiment [20] concerns the target Rap guanine nucleotide exchange factor 4 (Homo sapiens) (UniProt Q8WZA2). Put plainly: Confirmatory qHTS for antagonist of cAMP-regulated guanine nucleotide exchange factor 4 (EPAC2) (AID 1645885). Also: potency is read from the fitted curve at half-maximal effect; nearly all actives have a fitted effect of over 25% in size.

Structures are written as SMILES. Records with an inconclusive call do not appear. The source made the active and inactive calls. Unless noted, calls follow the shape of the dose curve; as a rule, active = well fitted curve in the direction sought with a large enough effect; inconclusive = small, poorly fitted or top-dose-only effect, or another doubt; inactive = no such curve, though single readings can be large; an effect the other way counts as inactive or inconclusive.

Sequence of Guanine nucleotide-binding protein G(i) subunit alpha-1 (Homo sapiens) (P63096 whole entry, looked up): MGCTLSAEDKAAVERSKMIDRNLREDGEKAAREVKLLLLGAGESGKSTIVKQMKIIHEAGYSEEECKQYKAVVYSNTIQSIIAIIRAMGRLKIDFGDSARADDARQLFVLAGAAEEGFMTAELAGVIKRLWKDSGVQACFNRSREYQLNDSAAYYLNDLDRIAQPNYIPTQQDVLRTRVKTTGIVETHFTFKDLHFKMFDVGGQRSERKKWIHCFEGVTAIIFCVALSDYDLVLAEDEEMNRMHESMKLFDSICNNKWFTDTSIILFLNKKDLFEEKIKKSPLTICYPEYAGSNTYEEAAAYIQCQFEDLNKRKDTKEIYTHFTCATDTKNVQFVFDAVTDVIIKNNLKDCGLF
Sequence of Galactokinase (Homo sapiens) (P51570 whole entry, looked up): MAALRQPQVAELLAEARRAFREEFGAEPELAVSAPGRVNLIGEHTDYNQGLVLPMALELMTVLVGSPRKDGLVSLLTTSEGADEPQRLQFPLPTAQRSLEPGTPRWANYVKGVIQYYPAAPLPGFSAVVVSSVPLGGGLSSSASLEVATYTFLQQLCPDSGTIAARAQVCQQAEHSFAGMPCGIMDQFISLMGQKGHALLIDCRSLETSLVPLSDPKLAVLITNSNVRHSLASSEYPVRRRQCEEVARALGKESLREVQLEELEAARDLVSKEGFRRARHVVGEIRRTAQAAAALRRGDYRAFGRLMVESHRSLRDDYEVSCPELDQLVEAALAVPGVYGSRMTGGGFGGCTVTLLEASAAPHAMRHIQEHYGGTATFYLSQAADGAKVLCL
Sequence of Alpha-galactosidase A (Homo sapiens) (P06280 whole entry, looked up): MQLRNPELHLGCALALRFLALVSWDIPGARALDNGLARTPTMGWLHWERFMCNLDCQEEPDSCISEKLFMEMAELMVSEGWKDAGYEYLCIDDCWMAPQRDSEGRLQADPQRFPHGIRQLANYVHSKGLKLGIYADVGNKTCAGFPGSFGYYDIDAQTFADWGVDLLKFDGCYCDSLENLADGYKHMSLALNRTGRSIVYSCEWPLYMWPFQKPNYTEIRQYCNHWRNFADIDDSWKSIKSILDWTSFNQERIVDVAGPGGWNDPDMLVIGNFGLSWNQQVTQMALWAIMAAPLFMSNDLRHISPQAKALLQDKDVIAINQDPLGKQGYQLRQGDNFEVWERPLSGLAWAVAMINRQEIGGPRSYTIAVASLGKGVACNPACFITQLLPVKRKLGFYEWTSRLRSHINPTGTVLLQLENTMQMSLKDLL
Sequence of Thyrotropin-releasing hormone receptor (Homo sapiens) (P34981 whole entry, looked up): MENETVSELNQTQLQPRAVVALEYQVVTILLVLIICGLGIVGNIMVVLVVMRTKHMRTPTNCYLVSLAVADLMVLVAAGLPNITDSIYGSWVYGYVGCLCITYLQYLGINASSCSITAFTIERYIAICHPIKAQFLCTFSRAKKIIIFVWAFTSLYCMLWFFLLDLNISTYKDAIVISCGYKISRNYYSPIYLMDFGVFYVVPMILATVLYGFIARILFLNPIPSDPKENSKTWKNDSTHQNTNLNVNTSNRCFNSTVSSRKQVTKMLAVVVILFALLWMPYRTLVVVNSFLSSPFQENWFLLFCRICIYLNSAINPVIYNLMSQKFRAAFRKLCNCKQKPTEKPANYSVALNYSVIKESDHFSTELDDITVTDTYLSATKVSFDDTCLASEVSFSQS
Sequence of Thyrotropin receptor (Homo sapiens) (P16473 whole entry, looked up): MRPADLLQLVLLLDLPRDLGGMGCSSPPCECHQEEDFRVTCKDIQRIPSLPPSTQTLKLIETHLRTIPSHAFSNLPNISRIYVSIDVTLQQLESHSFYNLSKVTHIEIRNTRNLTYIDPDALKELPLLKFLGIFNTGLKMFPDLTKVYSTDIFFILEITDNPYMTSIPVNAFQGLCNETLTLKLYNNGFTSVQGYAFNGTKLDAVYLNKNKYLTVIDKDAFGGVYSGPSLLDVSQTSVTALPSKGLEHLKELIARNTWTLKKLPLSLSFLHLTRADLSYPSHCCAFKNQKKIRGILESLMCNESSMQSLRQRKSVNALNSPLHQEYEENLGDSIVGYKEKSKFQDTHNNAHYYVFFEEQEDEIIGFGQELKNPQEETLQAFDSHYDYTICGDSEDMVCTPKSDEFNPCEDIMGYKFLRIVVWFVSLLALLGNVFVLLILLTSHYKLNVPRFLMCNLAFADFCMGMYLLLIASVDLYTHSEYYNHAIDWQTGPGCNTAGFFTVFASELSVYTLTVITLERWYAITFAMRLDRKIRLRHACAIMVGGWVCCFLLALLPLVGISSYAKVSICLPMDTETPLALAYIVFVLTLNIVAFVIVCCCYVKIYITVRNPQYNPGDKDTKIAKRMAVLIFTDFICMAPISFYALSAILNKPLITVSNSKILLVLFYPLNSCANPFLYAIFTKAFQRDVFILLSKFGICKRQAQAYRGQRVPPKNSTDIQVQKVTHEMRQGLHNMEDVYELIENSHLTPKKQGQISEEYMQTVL
Sequence of Rap guanine nucleotide exchange factor 4 (Homo sapiens) (Q8WZA2 whole entry, looked up): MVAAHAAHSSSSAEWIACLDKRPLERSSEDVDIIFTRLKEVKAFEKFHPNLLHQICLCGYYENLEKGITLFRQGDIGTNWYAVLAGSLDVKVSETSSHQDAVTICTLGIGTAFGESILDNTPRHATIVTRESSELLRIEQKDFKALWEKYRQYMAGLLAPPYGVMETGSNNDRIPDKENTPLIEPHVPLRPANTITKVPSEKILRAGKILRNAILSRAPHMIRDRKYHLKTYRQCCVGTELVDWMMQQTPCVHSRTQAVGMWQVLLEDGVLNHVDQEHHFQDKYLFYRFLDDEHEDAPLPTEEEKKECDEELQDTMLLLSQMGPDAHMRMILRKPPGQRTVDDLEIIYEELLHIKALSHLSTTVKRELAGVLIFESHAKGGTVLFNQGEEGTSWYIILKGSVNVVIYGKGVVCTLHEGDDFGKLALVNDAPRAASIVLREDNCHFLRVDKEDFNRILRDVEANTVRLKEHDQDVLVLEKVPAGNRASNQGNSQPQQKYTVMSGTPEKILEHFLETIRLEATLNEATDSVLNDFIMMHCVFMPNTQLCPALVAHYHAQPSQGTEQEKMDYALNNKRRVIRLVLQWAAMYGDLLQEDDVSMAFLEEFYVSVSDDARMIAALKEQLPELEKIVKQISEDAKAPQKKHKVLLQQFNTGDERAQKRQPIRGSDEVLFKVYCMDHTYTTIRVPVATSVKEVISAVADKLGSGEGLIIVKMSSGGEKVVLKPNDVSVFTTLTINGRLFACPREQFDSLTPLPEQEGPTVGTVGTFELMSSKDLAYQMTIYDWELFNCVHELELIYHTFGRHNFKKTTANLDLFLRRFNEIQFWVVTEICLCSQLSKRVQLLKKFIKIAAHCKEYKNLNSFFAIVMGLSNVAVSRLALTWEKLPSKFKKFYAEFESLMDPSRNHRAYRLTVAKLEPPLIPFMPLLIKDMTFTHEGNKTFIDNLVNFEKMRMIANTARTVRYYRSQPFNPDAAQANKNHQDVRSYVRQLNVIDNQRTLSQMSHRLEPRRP
Sequence of M-phase phosphoprotein 8 (Homo sapiens) (Q99549 whole entry, looked up): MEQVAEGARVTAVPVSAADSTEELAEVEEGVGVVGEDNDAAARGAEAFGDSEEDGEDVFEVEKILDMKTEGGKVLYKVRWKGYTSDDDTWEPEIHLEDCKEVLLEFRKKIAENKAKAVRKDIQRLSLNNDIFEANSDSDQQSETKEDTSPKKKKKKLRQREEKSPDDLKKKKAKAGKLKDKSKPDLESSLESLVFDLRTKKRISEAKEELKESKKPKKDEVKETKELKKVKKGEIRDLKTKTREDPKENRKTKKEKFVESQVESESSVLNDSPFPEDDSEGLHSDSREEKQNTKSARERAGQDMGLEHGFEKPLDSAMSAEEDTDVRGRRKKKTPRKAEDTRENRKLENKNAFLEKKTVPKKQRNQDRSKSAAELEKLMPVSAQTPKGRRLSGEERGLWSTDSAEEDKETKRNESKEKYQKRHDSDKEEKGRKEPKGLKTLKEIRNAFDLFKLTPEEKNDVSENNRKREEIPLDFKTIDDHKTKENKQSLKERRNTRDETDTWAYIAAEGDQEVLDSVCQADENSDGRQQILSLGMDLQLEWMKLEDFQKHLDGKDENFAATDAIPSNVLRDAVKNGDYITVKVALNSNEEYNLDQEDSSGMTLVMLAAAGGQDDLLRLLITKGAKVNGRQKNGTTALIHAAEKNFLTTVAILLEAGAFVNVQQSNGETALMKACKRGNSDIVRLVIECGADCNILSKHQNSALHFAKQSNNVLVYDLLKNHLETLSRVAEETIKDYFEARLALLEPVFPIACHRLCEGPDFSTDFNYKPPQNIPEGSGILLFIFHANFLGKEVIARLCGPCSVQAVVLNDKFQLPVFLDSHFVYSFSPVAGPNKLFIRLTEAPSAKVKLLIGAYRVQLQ
Sequence of Muscarinic acetylcholine receptor M1 (Rattus norvegicus) (P08482 whole entry, looked up): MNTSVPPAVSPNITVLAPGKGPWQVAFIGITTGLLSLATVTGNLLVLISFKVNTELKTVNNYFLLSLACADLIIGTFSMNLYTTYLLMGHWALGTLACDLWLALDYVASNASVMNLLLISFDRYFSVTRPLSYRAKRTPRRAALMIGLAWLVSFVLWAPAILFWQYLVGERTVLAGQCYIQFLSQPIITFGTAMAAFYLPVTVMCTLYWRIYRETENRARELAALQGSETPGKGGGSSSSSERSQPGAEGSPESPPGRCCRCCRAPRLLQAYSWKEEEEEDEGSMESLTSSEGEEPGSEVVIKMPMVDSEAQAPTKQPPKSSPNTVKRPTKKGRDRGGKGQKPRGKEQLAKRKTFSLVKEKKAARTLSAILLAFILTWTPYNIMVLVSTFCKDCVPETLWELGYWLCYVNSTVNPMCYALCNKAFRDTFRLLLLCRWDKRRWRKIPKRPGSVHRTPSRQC

On to `CC(C)=CCC/C(C)=C/CC/C(C)=C/CSc1ccccc1C(=O)O`, for which the compound was called inactive in experiment [1], in experiment [2], in experiment [7], in experiment [10], in experiment [12] and in [13]. In addition, the Potency is 11.2 µM (active) in experiment [3], 11.2 µM (active) in [6], 11.2 µM (active) in experiment [8] and 56.2 µM (active) in experiment [9]. The Potency result in experiment [4] and in experiment [5] was “inactive” throughout. Also, in experiment [11], the activation was 1.12% (inactive).

On to `CC1(C)N=C(N)N=C(N)N1c1ccc(Cl)cc1`, for which, in experiment [14], the parasite growth, % of DMSO control came out at 5.76%. In experiment [15], this compound came in with a parasite growth remaining, % of DMSO control (lower = more inhibition) of 13.5%. Further, the parasite growth, % of control (lower = inhibition) in experiment [16] turned out to be 19.9%. The compound further displayed a growth, % of control in experiment [17] of 2.49%.

As for `CS(=O)(=O)CCNCc1nc(-c2ccc3ncnc(Nc4ccc(OCc5cccc(F)c5)c(Cl)c4)c3c2)cs1`, the Potency in [18] is 15.8 µM (active).

Regarding `CN1CCN(CCC=C2c3ccccc3Sc3ccc(S(=O)(=O)N(C)C)cc32)CC1`, the Potency in experiment [19] was 14.1 µM (active).

Turning to `CCC(=O)O[C@H]1CC[C@H]2[C@@H]3CCc4cc(O)ccc4[C@H]3CC[C@]12C`, the Potency in [20] was 27.8 µM (active).
